Our source for the growth values is PubChem BioAssay (NCI).

Test systems include NCI-H23 lung; NCI-H226 lung; NCI-H322M lung; HOP-62 NSCLC; NCI-H460 lung; HOP-92 NSCLC; NCI-H522 lung; A549/ATCC NSCLC; 786-0 renal; COLO 205 colon; DU-145 prostate; K-562 leukemia; MALME-3M melanoma; MDA-MB-231 breast; RXF 393 renal; SF-268 CNS; SF-295 CNS; SF-539 CNS; UACC-257 melanoma; M14 melanoma.
Test in all cases: NCI-60 one-dose screen, 48 h (100 = growth as untreated, 0 = no growth, -100 = all killed)
Common to all, as to conditions: 10 µM unless noted

The panel holds about 83,000 compounds, 20% with a hit somewhere; the sample as a whole holds those more often.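 The endpoint reported here, percent growth, reads 100 for growth as untreated, 0 for no net growth and -100 for all cells dead.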 Values without a mark were called inactive. Calls of active or inactive are those of the source. The calls were made as follows: active = growth percent below 10; inactive = the rest.

As to `Cc1cc(C2(c3cc(C)c(OCC(O)CNc4c(C)n(C)n(-c5ccccc5)c4=O)cc3C(C)C)OC(=O)c3ccccc32)c(C(C)C)cc1OCC(O)CNc1c(C)n(C)n(-c2ccccc2)c1=O` (stereo not given), the growth in the test with NCI-H23 lung is 34.7%; in the test on NCI-H226 lung, 42%; in the test on NCI-H322M lung, 61%; in the test on HOP-62 NSCLC, 52%; in the test with NCI-H460 lung it was 18.2%; with HOP-92 NSCLC, -9.82% (active). Further, the growth is 8.24% (active) with NCI-H522 lung; 22.4% with A549/ATCC NSCLC; 24.2% with 786-0 renal; 10.6% in the test on COLO 205 colon; 50.7% with DU-145 prostate; 4.53% (active) with K-562 leukemia. Also, the growth in the test with MALME-3M melanoma is 26.3%; in the test on MDA-MB-231 breast, -36.5% (active); in the test with RXF 393 renal, 1.98% (active); in the test on SF-268 CNS, 32.6%; in the test with SF-295 CNS, 24%; in the test on SF-539 CNS, 38.9%. The growth in the test with UACC-257 melanoma was 27.5%; in the test with M14 melanoma, 29.2%.

Take `CN(C)c1nc(NCCNS(=O)(=O)c2ccc(C(=O)/C=C/c3ccc(C(F)(F)F)cc3)cc2)nc(N2CCOCC2)n1`: the growth was -64.2% (active) with NCI-H23 lung; 60.8% in the test on NCI-H226 lung; 72% in the test with NCI-H322M lung; 80.1% with HOP-62 NSCLC; 28.8% in the test with NCI-H460 lung; 32.3% in the test with HOP-92 NSCLC. In addition, the growth in the test with NCI-H522 lung was 18.5%; in the test on A549/ATCC NSCLC, 16.6%; in the test with 786-0 renal, -85.1% (active); in the test with COLO 205 colon, 16.1%; in the test with DU-145 prostate, 3.39% (active); in the test on K-562 leukemia, -13.6% (active). The growth in the test on MALME-3M melanoma was 56.5%; in the test on MDA-MB-231 breast it was -59.1% (active); in the test with RXF 393 renal, -76.6% (active); in the test on SF-268 CNS it was 50.5%; in the test on SF-295 CNS, 7.03% (active); in the test on SF-539 CNS it was -95.4% (active). The growth in the test with UACC-257 melanoma is 37.9%; in the test on M14 melanoma it was -87.5% (active).

Take `Cc1ccc(C(=O)Nc2ccc(-n3ccnc3)c(C(F)(F)F)c2)cc1C#Cc1cnc2cccnn12`: the growth in the test with NCI-H23 lung was 13.3%; in the test with NCI-H226 lung, -52.4% (active); in the test with NCI-H322M lung, 44.5%; in the test with HOP-62 NSCLC, -20.3% (active); in the test with NCI-H460 lung it was 18.8%; with HOP-92 NSCLC it was -14.1% (active). Also, the growth is -20% (active) in the test on NCI-H522 lung; 28.8% with A549/ATCC NSCLC; 14% in the test on 786-0 renal; 22.5% with COLO 205 colon; 40.7% in the test with DU-145 prostate; 4.76% (active) in the test with K-562 leukemia. Further, the growth with MALME-3M melanoma was -14% (active); in the test with MDA-MB-231 breast, -15.5% (active); in the test on RXF 393 renal, -20% (active); with SF-268 CNS it was 45.4%; in the test with SF-295 CNS, 21.8%; in the test on SF-539 CNS it was -40.9% (active). For the same molecule, the figures for the growth in the test on UACC-257 melanoma and in the test with M14 melanoma were 8.92% (active) and 1.02% (active), respectively.

Consider `O=C(Cn1c(-c2ccccc2)nc2ccccc21)N=Nc1c(O)[nH]c2ccc(Cl)cc12`, for which the growth in the test on NCI-H23 lung was 20.8%; in the test with NCI-H226 lung, -62.1% (active); in the test with NCI-H322M lung it was 5% (active); in the test on HOP-62 NSCLC it was -58.6% (active); in the test on NCI-H460 lung it was 3.44% (active); in the test on HOP-92 NSCLC, -41.7% (active). In addition, the growth in the test with NCI-H522 lung was 40.5%; with A549/ATCC NSCLC it was 6.42% (active); with 786-0 renal, -18.5% (active); in the test with COLO 205 colon, -40.3% (active); in the test with DU-145 prostate, 6.32% (active); with K-562 leukemia, 10.6%. In addition, the growth in the test on MALME-3M melanoma was 5.8% (active); in the test on MDA-MB-231 breast it was -42% (active); in the test on RXF 393 renal, -63.8% (active); in the test on SF-268 CNS it was 7.18% (active); with SF-295 CNS, -40% (active); with SF-539 CNS, -46.6% (active). In addition, the values for the growth in the test on UACC-257 melanoma and with M14 melanoma were 36.5% and 14.9%, respectively.

Take `Cc1nc2sccn2c1-c1nnc(SCc2ccccc2)o1`: the growth was 86.1% with NCI-H23 lung; 75.5% with NCI-H226 lung; 90.4% in the test with NCI-H322M lung; 99.9% in the test on HOP-62 NSCLC; 99.6% in the test with NCI-H460 lung; 71.9% in the test with HOP-92 NSCLC. The growth in the test on NCI-H522 lung is 78.2%; in the test with A549/ATCC NSCLC, 91.2%; with 786-0 renal, 76.1%; in the test on COLO 205 colon it was 112%; with DU-145 prostate, 96.6%; in the test with K-562 leukemia it was 75.8%. Moreover, the growth with MALME-3M melanoma was 106%; in the test on MDA-MB-231 breast, 98.6%; with RXF 393 renal, 78.9%; in the test with SF-268 CNS, 105%; in the test on SF-295 CNS it was 82.5%; in the test with SF-539 CNS, 93.4%. The growth with UACC-257 melanoma is 94%; in the test on M14 melanoma it was 96.7%.

In the case of `Clc1ccc(Nc2nnc(-c3c[nH]c4ccccc34)o2)cc1`, the growth is 77.9% in the test on NCI-H23 lung; 66.7% in the test with NCI-H226 lung; 91.3% with NCI-H322M lung; 67.8% in the test on HOP-62 NSCLC; 83% in the test on NCI-H460 lung; 70.9% in the test with HOP-92 NSCLC. In addition, the growth was 24.2% with NCI-H522 lung; 68.6% with A549/ATCC NSCLC; 90.1% in the test on 786-0 renal; 116% in the test on COLO 205 colon; 91% with DU-145 prostate; 32% in the test with K-562 leukemia. Further, the growth was 78.8% in the test with MALME-3M melanoma; 65.1% in the test on MDA-MB-231 breast; 90.2% in the test with RXF 393 renal; 68.6% with SF-268 CNS; 68.6% in the test on SF-295 CNS; 66.5% with SF-539 CNS. Moreover, the results for the growth in the test with UACC-257 melanoma and in the test with M14 melanoma were 84.4% and 80.9%, respectively.

As for `O=C(NNC(=O)c1ccc(OCc2nc3ccc(Cl)cc3[nH]2)cc1)Nc1ccc(Cl)c(C(F)(F)F)c1`, the growth with NCI-H23 lung was 35.9%; in the test on NCI-H226 lung, 64.1%; in the test with NCI-H322M lung it was 43.6%; in the test with HOP-62 NSCLC it was 68.4%; with NCI-H460 lung, 38.1%; with HOP-92 NSCLC it was -1.57% (active). The growth with NCI-H522 lung was 49%; in the test with A549/ATCC NSCLC, 57.1%; in the test on 786-0 renal, 70.1%; in the test with COLO 205 colon, 85.6%; with DU-145 prostate, 65.7%; in the test on K-562 leukemia, 39.1%. For the same molecule, the growth in the test on MALME-3M melanoma is 45.7%; with MDA-MB-231 breast it was 17.4%; with RXF 393 renal, 67.3%; with SF-268 CNS it was 78.2%; with SF-295 CNS, 84.9%; in the test on SF-539 CNS, 39.3%. In addition, the growth with UACC-257 melanoma was 73%; with M14 melanoma it was 79.2%.
